According to ChEMBL document CHEMBL1961873, “Compounds: GSK PKIS; Assays: Nanosyn kinase panel” (2012):

Assays:
[1] = biological target: Death-associated protein kinase 1 (Homo sapiens) (UniProt P53355); settings: at 1 µM;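 further: each value is a mean inhibition figure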
[2] = biological target: T1, Serine/threonine-protein kinase DCLK2 (Homo sapiens) (UniProt Q8N568); settings: at 0.1 µM
T1 sequence (whole entry): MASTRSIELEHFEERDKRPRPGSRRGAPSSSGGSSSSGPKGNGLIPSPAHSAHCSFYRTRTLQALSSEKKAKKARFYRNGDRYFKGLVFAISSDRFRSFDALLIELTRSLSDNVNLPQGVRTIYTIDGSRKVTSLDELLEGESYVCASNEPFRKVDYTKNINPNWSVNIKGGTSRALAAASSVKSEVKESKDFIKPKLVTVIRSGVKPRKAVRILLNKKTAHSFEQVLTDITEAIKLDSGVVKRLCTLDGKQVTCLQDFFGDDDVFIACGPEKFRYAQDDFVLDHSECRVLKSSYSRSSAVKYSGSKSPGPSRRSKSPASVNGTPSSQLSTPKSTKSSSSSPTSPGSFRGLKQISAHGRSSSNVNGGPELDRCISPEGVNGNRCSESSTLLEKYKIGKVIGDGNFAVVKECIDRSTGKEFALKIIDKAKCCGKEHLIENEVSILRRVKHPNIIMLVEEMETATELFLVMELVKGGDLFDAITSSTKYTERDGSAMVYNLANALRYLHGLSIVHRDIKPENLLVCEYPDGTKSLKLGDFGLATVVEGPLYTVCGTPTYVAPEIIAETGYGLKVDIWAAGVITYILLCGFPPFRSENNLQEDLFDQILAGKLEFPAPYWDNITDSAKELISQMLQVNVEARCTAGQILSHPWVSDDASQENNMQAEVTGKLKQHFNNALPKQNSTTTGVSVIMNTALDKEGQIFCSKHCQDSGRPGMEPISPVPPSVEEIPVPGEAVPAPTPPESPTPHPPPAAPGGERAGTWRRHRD

[3] = biological target: T1, Serine/threonine-protein kinase DCLK2 (Homo sapiens); settings: at 1 µM
[4] = biological target: MAP kinase-activated protein kinase 2 (Homo sapiens) (UniProt P49137); settings: at 0.1 µM
Chain of MAP kinase-activated protein kinase 2 (Homo sapiens) (P49137 whole entry, looked up): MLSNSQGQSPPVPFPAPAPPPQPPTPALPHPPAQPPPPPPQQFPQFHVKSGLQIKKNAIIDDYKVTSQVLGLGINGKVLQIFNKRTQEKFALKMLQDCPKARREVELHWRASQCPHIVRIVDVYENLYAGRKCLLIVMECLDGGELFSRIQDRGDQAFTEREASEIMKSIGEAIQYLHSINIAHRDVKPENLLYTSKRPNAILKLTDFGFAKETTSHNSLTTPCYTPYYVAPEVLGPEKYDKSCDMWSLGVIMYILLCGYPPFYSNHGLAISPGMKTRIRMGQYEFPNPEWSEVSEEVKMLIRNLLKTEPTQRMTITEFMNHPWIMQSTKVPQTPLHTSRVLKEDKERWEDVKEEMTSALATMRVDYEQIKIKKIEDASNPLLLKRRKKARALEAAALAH

[5] = biological target: MAP kinase-activated protein kinase 2 (Homo sapiens) (UniProt P49137); settings: at 1 µM
[6] = biological target: MAP kinase-activated protein kinase 3 (Homo sapiens) (UniProt Q16644); settings: at 0.1 µM
Chain of MAP kinase-activated protein kinase 3 (Homo sapiens) (Q16644 whole entry, looked up): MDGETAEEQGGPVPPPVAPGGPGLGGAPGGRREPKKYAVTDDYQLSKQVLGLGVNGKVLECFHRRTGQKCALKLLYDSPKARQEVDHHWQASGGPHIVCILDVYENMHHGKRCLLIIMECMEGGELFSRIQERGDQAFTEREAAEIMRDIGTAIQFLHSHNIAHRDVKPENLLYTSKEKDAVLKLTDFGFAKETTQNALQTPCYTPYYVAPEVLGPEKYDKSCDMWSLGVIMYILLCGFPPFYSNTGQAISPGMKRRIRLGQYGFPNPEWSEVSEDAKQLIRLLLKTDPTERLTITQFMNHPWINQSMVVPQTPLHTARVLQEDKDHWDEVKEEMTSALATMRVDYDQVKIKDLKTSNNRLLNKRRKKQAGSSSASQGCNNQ

[7] = biological target: MAP kinase-activated protein kinase 3 (Homo sapiens) (UniProt Q16644); settings: at 1 µM
[8] = biological target: Serine/threonine-protein kinase MARK1 (Homo sapiens) (UniProt Q9P0L2); settings: at 0.1 µM
Chain of Serine/threonine-protein kinase MARK1 (Homo sapiens) (Q9P0L2 whole entry, looked up): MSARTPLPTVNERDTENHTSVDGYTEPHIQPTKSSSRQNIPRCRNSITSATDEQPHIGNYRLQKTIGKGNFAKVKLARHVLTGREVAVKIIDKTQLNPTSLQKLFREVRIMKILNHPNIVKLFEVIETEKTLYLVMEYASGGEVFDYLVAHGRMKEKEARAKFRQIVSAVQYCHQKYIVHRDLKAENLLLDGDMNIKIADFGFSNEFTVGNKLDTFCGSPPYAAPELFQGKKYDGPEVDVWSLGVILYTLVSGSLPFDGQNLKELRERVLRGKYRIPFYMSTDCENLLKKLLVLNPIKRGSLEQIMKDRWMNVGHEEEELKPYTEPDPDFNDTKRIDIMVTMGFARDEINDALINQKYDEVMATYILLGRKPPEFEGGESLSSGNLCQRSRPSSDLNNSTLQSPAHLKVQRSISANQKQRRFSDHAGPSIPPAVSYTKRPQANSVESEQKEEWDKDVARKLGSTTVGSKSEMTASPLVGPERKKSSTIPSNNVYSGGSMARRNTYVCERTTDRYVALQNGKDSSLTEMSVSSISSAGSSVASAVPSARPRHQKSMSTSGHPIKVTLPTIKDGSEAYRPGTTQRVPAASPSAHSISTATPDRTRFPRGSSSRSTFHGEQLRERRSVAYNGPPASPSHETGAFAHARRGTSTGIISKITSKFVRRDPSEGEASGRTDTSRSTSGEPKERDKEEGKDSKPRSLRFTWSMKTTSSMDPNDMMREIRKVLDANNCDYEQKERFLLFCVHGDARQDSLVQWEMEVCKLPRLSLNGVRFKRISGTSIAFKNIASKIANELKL

[9] = biological target: Serine/threonine-protein kinase MARK1 (Homo sapiens) (UniProt Q9P0L2); settings: at 1 µM
[10] = biological target: MAP/microtubule affinity-regulating kinase 3 (Homo sapiens) (UniProt P27448); settings: at 0.1 µM;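 further: mean percent inhibition of MARK3 kinase activity, measured within the GSK PKIS screening panel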
Chain of MAP/microtubule affinity-regulating kinase 3 (Homo sapiens) (P27448 whole entry, looked up): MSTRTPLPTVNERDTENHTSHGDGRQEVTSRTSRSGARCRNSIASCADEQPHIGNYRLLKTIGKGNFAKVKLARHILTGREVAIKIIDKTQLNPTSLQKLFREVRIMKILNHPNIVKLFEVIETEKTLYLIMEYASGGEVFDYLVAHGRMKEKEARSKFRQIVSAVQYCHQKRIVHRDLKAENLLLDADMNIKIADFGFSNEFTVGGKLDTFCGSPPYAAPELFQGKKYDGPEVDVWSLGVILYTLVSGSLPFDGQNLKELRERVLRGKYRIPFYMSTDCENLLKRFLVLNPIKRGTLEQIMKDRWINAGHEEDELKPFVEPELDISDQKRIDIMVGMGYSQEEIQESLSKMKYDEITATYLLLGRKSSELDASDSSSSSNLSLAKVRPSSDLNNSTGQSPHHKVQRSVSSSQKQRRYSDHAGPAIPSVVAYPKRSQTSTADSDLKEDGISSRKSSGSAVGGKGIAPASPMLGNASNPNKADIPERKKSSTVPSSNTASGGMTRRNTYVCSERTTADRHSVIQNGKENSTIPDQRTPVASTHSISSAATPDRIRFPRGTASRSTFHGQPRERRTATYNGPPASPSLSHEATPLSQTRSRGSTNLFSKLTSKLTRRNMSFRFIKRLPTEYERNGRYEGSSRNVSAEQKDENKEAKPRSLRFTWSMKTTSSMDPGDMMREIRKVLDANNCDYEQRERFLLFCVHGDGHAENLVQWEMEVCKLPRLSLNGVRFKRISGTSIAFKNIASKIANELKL

Chain of Death-associated protein kinase 1 (Homo sapiens) (P53355 whole entry, looked up): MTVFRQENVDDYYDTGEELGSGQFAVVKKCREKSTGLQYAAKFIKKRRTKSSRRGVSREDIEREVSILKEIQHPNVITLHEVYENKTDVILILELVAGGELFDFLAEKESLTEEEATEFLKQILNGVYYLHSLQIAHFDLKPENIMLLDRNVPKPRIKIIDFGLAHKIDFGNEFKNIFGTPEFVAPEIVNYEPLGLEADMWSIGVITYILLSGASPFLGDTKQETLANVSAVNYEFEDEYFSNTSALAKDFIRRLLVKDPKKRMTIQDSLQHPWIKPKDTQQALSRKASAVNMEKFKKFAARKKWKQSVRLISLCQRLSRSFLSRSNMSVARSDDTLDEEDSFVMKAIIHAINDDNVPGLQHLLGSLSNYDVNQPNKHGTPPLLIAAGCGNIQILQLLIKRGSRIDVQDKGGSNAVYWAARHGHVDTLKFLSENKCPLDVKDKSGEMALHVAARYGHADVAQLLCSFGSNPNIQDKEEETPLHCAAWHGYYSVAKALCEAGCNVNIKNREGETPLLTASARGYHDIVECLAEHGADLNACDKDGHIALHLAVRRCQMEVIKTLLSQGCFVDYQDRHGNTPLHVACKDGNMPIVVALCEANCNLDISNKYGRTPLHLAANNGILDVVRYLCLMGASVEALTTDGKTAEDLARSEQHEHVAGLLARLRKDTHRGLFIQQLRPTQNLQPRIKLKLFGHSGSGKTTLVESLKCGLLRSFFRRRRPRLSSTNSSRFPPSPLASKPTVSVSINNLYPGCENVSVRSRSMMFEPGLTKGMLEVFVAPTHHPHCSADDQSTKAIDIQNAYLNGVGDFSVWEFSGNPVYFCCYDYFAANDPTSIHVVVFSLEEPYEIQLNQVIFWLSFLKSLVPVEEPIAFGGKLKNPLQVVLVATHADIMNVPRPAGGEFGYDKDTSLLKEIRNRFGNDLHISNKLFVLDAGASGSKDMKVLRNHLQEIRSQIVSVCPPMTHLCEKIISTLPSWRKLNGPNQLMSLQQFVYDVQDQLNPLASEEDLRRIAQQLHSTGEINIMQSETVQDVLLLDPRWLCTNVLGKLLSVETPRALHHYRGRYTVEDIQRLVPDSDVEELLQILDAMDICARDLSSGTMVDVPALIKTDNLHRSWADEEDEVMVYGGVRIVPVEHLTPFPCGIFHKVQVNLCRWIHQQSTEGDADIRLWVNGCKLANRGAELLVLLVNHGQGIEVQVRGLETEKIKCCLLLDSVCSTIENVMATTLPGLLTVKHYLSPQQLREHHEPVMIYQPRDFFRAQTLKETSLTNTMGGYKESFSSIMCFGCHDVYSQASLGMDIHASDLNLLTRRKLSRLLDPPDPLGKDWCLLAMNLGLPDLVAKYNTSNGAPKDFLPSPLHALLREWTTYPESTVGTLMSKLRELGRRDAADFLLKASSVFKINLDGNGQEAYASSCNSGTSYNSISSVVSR

Structure (SMILES)	inhibition [1] [%]	inhibition [2] [%]	inhibition [3] [%]	inhibition [4] [%]	inhibition [5] [%]	inhibition [6] [%]	inhibition [7] [%]	inhibition [8] [%]	inhibition [9] [%]	inhibition [10] [%]
NS(=O)(=O)c1ccc(NC=C2C(=O)Nc3ccc4ncsc4c32)cc1	24.9	0.84	7.25	2.28	4.38	5.09	5.58	30.8	67.3	17.8
COc1cccc(-n2ncc3c(N/N=C/c4ccc(C)cc4)ncnc32)c1	-4.37	0.26	2.82	-0.94	0.98	-0.57	-0.87	3.16	6.21	2.69
COc1cccc(-n2nc(C)c3c(N/N=C(\C)c4ccncc4)ncnc32)c1	-0.72	-1	0.33	0.1	0.45	0.03	0.31	0.08	1.32	-0.48
O=S(=O)(CCOCc1ccc(-c2ccc3ncnc(Nc4ccc(OCc5cccc(F)c5)c(Cl)c4)c3c2)o1)c1ccccc1	0.71	-0.21	1.2	0.69	0.79	-0.36	2.16	-0.2	2.87	0.76
COc1cc(Nc2nccc(-c3cnn4ncccc34)n2)cc(OC)c1	1.26	4.84	-3.23	0.26	0.15	0.44	0.56	4.67	32.3	6.88
NS(=O)(=O)c1cccc(-c2cc3ccncc3cc2OCc2ccccc2)c1	7.29	0.9	0.91	2.83	3.32	4.06	3.27	5.91	9.52	5.98
COC(=O)c1ccc2c(c1)C(=Cc1cc(Br)c(O)c(Br)c1)C(=O)N2	-8.17	1.31	0.79	4.54	7.08	8.04	10.5	1.62	5.65	-2.9
CN(C)CCCn1c(-c2nonc2N)nc2cnccc21	5.9	0.05	2.05	2.54	1.94	4.24	4.17	3.64	6.1	4.25
Cc1ccc(C(=O)NC2CC2)cc1-c1ccc2[nH]ncc2c1	-2.38	-3.53	-2.34	-2.72	-1.94	3.22	18.7	0.44	2.83	1.64
CS(=O)(=O)Nc1cccc(-c2ccc3c(NC(=O)C4CC4)n[nH]c3c2)c1	3.29	2.43	1.35	0.07	0.38	-0.07	0.93	0.98	3.49	1.49
CN(C)C(=O)O[C@@H]1CN[C@@H](C#Cc2cc3ncnc(Nc4ccc(OCc5cccc(F)c5)c(Cl)c4)c3s2)C1	1.85	1.22	0.53	-2.43	-0.13	2.61	3.12	0.76	0.76	2.16
COc1ccc(-c2nn3ncccc3c2-c2ccnc(Nc3cccc(C(F)(F)F)c3)n2)cc1	2.26	-0.87	-1.41	1.58	0.39	7.94	23.9	1.45	3.55	0.72
CCCN1CCCC(c2ccc(Nc3nc(Nc4cc(F)ccc4C(N)=O)c4cc[nH]c4n3)c(OC)c2)C1 (stereo not given)	47.1	2.57	7.08	2.17	3.54	8.62	17.3	11	52.9	19.9
Cc1nc(-c2ccccc2)n2nc(NCCCN3CCOCC3)ncc12	1.62	-0.46	1.45	1.25	2.01	1.51	1.12	0.92	3	0.93
O=C1Nc2ccccc2/C1=C/Nc1ccc2[nH]c(=O)[nH]c2c1	2.63	0.75	-0.33	2.44	2.97	6.76	8.08	6.25	32.5	2.47
Cc1ccc(O)cc1Nc1ccnc2ccc(S(C)(=O)=O)cc12	13.2	2.11	1.09	4.78	5.17	14.2	24.2	4.73	7.33	2.7
O=C1Nc2ccc(-c3cccnc3)cc2C1=Cc1cc(Br)c(O)c(Br)c1	-6.21	1.65	0.92	1.36	1.49	2.4	2.92	4.31	9.1	4.31
